# Measured values published in PubChem BioAssay (NCATS).
# Inconclusive results are not listed. Where a call stands in place of a potency, no number is given. Calls of active or inactive are those of the source. Calls follow the shape of the dose curve; as a rule, active = well fitted curve in the direction sought with a large enough effect; inconclusive = small, poorly fitted or top-dose-only effect, or another doubt; inactive = no such curve, though single readings can be large; an effect the other way counts as inactive or inconclusive.
# What was measured:
# [1] = biological target: Aldehyde dehydrogenase, mitochondrial (Homo sapiens) (UniProt P05091); assay: qHTS for Inhibitors of the Aldehyde Dehydrogenase Family (ALDH2) Primary screen (AID 2061308); also: nearly all actives have a fitted effect of over 55% in size
# [2] = biological target: Retinaldehyde dehydrogenase 3 (Homo sapiens) (UniProt P47895); assay: qHTS for Inhibitors of the Aldehyde Dehydrogenase Family (ALDH1A3) Primary screen (AID 2061315)
SMILES,Potency [1],Potency [2]
O=[S+]([O-])(c1ccc(-c2ccccc2)cc1)N1CCN([S+](=O)([O-])c2ccc3c(c2)OCCO3)CC1,inactive,inactive
Cc1ccccc1-c1nnc(NC(=O)Nc2ccc3ccccc3c2)s1,inactive,inactive
c1nc(NCCc2cnc[nH]2)c2cc(-c3ccc4c(c3)OCO4)ccc2n1,inactive,inactive
N=c1c2c(ncn1CCN1CCOCC1)Oc1ccc3ccccc3c1C2c1ccccc1 (stereo not drawn),inactive,inactive
COc1ccc(C2=Nn3c(nnc3-c3ccccc3OC)SC2)cc1OC,inactive,inactive
Cc1cc(C)n2ncc(C(=O)Nc3ccc(C)c(C)c3)c2n1,inactive,inactive
CC(O)C(O)/C=C/C=C/C(=O)O[C@@H]1C=C(C(=O)O)[C@](O)(CO)[C@@]2(C)CCCC(C)(C)[C@H]12 (stereo partly drawn),inactive,inactive
Cc1cc(NC(=O)c2csc(NC(=O)Cc3ccc(Cl)c(Cl)c3)n2)no1,inactive,inactive
CCn1cnc2c(NCc3cccnc3)nc(C#N)nc21,inactive,inactive
Cc1cccc(C)c1SC1=NS(=O)(=O)c2ccccc21,inactive,inactive
CCC(=O)NC(c1ccco1)c1cc(Cl)c2cccnc2c1O (stereo not drawn),inactive,inactive
COc1cc(O)c(C(CC(=O)N2CCCC(c3ccccc3)C2)c2ccc3c(c2)OCO3)c(OC)c1 (stereo not drawn),inactive,inactive
CC[C@]1(O)C[C@H]2CN(CCC3C(=Nc4ccccc43)[C@@](C(=O)OC)(c3cc4c(cc3OC)N(C)[C@H]3[C@@](O)(C(N)=O)[C@H](O)[C@]5(CC)C=CCN6CC[C@]43[C@@H]65)C2)C1 (stereo partly drawn),inactive,inactive
CCOC(=O)c1c(/C=N/Nc2ccccc2)c2sc(C)cc2n1C,inactive,inactive
COc1ccc(-c2nc3ccccc3s2)cc1OC,inactive,inactive
Cc1ccc(OCCn2c(CCNC(=O)/C=C/c3cccc(Br)c3)nc3ccccc32)cc1,inactive,inactive
O=C(Nc1ncc(Cc2ccc(C(F)(F)F)cc2)s1)c1ccc(-c2cccc([N+](=O)[O-])c2)o1,inactive,inactive
Cc1ccc(OCCn2c(CCNC(=O)c3ccc(C#N)cc3)nc3ccccc32)cc1,inactive,inactive
O=C(Nc1ccc(F)c(F)c1)Nc1nnc(-c2ccncc2)s1,inactive,inactive
C=C1C(=O)OC2CC(C)C(CCC(C)O)=CCC12 (stereo not drawn),inactive,inactive
COc1cnc(-c2ccccc2C(C)C)nc1NCc1ccc(-c2cccnc2)cc1,inactive,inactive
O=C(Nc1ccc(Cl)c(C(F)(F)F)c1)Nc1cccc(-c2ccncc2)n1,inactive,inactive
COc1ccc(C2Nc3ccccc3C(=O)N2Cc2ccc(C(F)(F)F)o2)cc1COc1c(C)cccc1C (stereo not drawn),inactive,inactive

SMILES,Potency [1],Potency [2]
Cc1cc(N[S+](=O)([O-])c2cc3c(cc2Cl)NC(=O)CO3)ccc1Br,inactive,inactive
CCc1nnc(NS(=O)(=O)c2ccc(NC(=S)NC(=O)/C=C/c3ccc(F)cc3)cc2)s1,inactive,inactive
O=C1c2ccccc2C(=O)N1c1cccc2cnccc12,inactive,inactive
COc1ccccc1-c1ncc(C)c(NCc2ccc(-c3cccnc3)cc2)n1,inactive,inactive
COc1ccccc1C1=Nn2c(nnc2-c2ccccc2O)SC1,inactive,inactive
Fc1ccc(-c2c(P(=S)(c3ccccc3)c3ccccc3)n3ccccc3[n+]2C/C=C/c2ccccc2)cc1,inactive,inactive
Cc1ccc(NS(=O)(=O)c2cc3c(cc2Cl)NC(=O)CO3)cc1C,inactive,inactive
CC1=CC(=O)CC(C)(C)C1CCC(C)OC1OC(COC(=O)c2cc(O)c(O)c(O)c2)C(O)C(O)C1O (stereo not drawn),inactive,inactive
CCOc1cc(F)c(CCNC(=O)c2cc3sccc3n2Cc2ccccc2)cc1OCC,inactive,inactive
COc1ccc(CC(=O)Nc2ccc(S(=O)(=O)Nc3cc(C)on3)cc2)cc1OC,inactive,inactive
Cc1ccnc(NC(=S)N2CC3CN(c4ccc(Cl)cc4C(F)(F)F)CC3C2)c1 (stereo not drawn),inactive,inactive
FC(F)(F)c1ccc(CNc2nc(-c3ccccc3C(F)(F)F)nc3ccccc23)cc1,inactive,inactive
Clc1cccc(-c2ccc3ncnc(NCc4cccs4)c3c2)c1,inactive,inactive
C=C(C)C(=O)O[C@H]1C[C@@](C)(O)C(=O)CC(O)/C(C)=C\[C@H]2OC(=O)C(=C)[C@H]12 (stereo partly drawn),inactive,inactive
Cc1ccc(NS(=O)(=O)c2ccc3c(c2)CCC(=O)N3)cc1,inactive,inactive
CCOC(=O)CC(=O)Nc1ncnc2c1C(c1ccccc1)c1c(ccc3ccccc13)O2 (stereo not drawn),inactive,inactive
CCCCNc1nc(C)nc2c1nc(-c1ccccc1)n2CC(C)(C)CN(C)C,inactive,inactive
COc1ccc(-c2nc(Nc3ccc(F)c(F)c3)c3ccccc3n2)cc1,inactive,inactive
N#Cc1ccc(C(=O)NCC(=O)OC(C(=O)Nc2cc(C(F)(F)F)ccc2Cl)c2ccccc2)cc1 (stereo not drawn),inactive,inactive
Cc1nc(CNc2ncnc3ccc(-c4ccoc4)cc23)cs1,inactive,inactive
CCCn1c(-c2ccc(F)cc2)nc2c(N3CCN(CCC(=O)OCC)CC3)nc(C)nc21,inactive,inactive
Cc1ccc(Cl)cc1NS(=O)(=O)c1cc2c(cc1Cl)CCC(=O)N2,inactive,inactive
Cc1noc(C)c1-c1ccc2ncnc(NCc3ccc(C(F)(F)F)o3)c2c1,inactive,inactive

SMILES,Potency [1],Potency [2]
O=C(Cn1cc(CNC(=O)C2CCCCC2)nn1)Nc1cc(C(F)(F)F)ccc1Cl,inactive,inactive
O=C(O)c1ccc2c(c1)C(=O)N([C@H](Cc1ccc([N+](=O)[O-])cc1)C(=O)O)C2=O,inactive,inactive
CCOC(=O)c1ccc(O)c2ncc(NCC3CCCN(CCc4ccccc4)C3)cc12 (stereo not drawn),inactive,inactive
Cc1cccc(-n2cnc3cc(C(=O)N4CCCC(c5ccccc5)C4)ccc32)c1 (stereo not drawn),inactive,inactive
O=[S+]([O-])(Nc1ccc(-c2ccccc2)cc1)c1ccc(NCc2ccc(Cl)cc2O)cc1,inactive,inactive
Clc1ccc(-c2nc3ccccc3s2)cc1,inactive,inactive
COc1cc(OC)c(C(CC(=O)N2CC(C)CC(C)C2)c2ccc3c(c2)OCO3)c(OCC#N)c1 (stereo not drawn),inactive,inactive
CC(=O)Nc1sc2c(c1-c1ccc(C(N)=O)cc1)CCNC2,inactive,inactive
COc1cc(Cl)ccc1C(=O)Nc1nc(-c2ccccc2)cs1,inactive,inactive
Cc1ccc(-c2csc(NC(=O)c3ccccc3NS(=O)(=O)c3ccc(C)cc3)n2)cc1,inactive,inactive
Fc1ccc(-c2nc(-c3ccncc3)nc3ccccc23)cc1F,inactive,inactive
CCCn1c(C)nc2c(NCc3ccccc3)nc(C)nc21,inactive,inactive
Cc1ccc(S(=O)(=O)Nc2ccccc2C(=O)Nc2nccs2)cc1,inactive,inactive
NC(=O)C1CCN(c2nc(-c3ccccc3Cl)cs2)CC1,inactive,inactive
O=C(Cc1nnc(-c2nc3ccccc3[nH]2)o1)Nc1cc(C(F)(F)F)ccc1Cl,inactive,inactive
Cc1cccc(-n2cnc3cc(C(=O)N4CCN(C)CC4)ccc32)c1,inactive,inactive
Cc1ccc(-c2csc(N3CCC(C(N)=O)CC3)n2)cc1,inactive,inactive
CCCn1c(-c2ccc(F)cc2)nc2c(NC3CCN(Cc4ccccc4)C3)nc(C)nc21 (stereo not drawn),inactive,inactive
CC(C)Oc1cccc(-c2ccnc(N3CCC(C(N)=O)CC3)n2)c1,inactive,inactive
CCCCC(OC(=O)CNC(=O)c1ccccc1)C(=O)Nc1cc(C(F)(F)F)ccc1Cl (stereo not drawn),inactive,inactive
CC(=O)c1cc2c(s1)c1cnn(Cc3ccccc3F)c(=O)c1n2C,inactive,inactive
C/C=C(\C)C(=O)O[C@H]1C=C(CO)C(=O)[C@H](OC(C)=O)[C@H]1C(C)C,inactive,inactive
O=S(=O)(c1ccc2c(c1)OCCO2)N1CCN(S(=O)(=O)c2cccc[n+]2[O-])CC1,inactive,inactive
